Data published in PubChem BioAssay (Tox21).
“And” between values parts separate entries of the source, which are not always exact repeats. Equal values may be shown once. Records with an inconclusive call do not appear. Where a call stands in place of a potency, no number is given. The source made the active and inactive calls. Unless noted, calls follow the shape of the dose curve; as a rule, active = well fitted curve in the direction sought with a large enough effect in the repeat runs; inconclusive = weak or mixed curves; inactive = no such curve, though single readings can be large; an effect the other way counts as inactive or inconclusive.

Assays:
[1] = A CellTox Green Cytotoxicity Assay to monitor cytotoxicity in HepG2 cells - 32 hour (AID 1224883); also: nearly all actives have a fitted effect of over 50% in size
Summary of the method: (§1)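 HepG2 cells, 600/well, preincubated 5 h with CellTox Green dye, then exposed to Tox21 compounds in DMSO at 37 C for up to 40 h. Dead-cell DNA fluorescence read at the indicated time point.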

[2] = A CellTox Green Cytotoxicity Assay to monitor cytotoxicity in HEK293 cells - 8 hour (AID 1224884); also: nearly all actives have a fitted effect of over 35% in size
Summary of the method: (§2)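 HEK293 cells, 600/well, were preincubated 5 hours and then exposed to compounds at 37 C for up to 40 hours. A cell-impermeant cyanine dye staining dead-cell DNA was read by fluorescence at 0, 8, 16, 24, 32 and 40 h time points.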

[3] = qHTS RealTime-Glo MT Cell Viability Assay in HepG2 cells - 16 hour (AID 1224885); also: nearly all actives have a fitted effect of over 50% in size
Summary of the method: (§3)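 Compound treatment began 5 h after plating HepG2 cells (600/well) with NanoLuc luciferase and prosubstrate. Plates stayed at 37 C for 40 h; luminescence was captured at six time points, 0 h through 40 h.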

[4] = qHTS RealTime-Glo MT Cell Viability Assay in HEK293 cells - 24 hour (AID 1224886); also: nearly all actives have a fitted effect of over 50% in size; also: potency is read from the fitted curve at half-maximal effect
Summary of the method: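 Quantitative high-throughput screen of the Tox21 10K library in HEK293: cells and RealTime-Glo reagents plated together, compound added at 5 h, luminescence monitored through 40 h at 37 C.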

[5] = qHTS RealTime-Glo MT Cell Viability Assay in HEK293 cells - 8 hour (AID 1224887); also: nearly all actives have a fitted effect of over 50% in size; also: potency is read from the fitted curve at half-maximal effect
Summary of the method: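 600 cells/well were plated with the nonlytic NanoLuc/prosubstrate reagent, pre-incubated 5 h, then given 23 nL of compound in DMSO. Incubation at 37 C for 40 h, with luminescence from viable-cell-reduced substrate read repeatedly from 0 h.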

[6] = A CellTox Green Cytotoxicity Assay to monitor cytotoxicity in HEK293 cells - 16 hour (AID 1224888); also: nearly all actives have a fitted effect of over 35% in size
Summary of the method: as §2

[7] = A CellTox Green Cytotoxicity Assay to monitor cytotoxicity in HepG2 cells - 8 hour (AID 1224890); also: nearly all actives have a fitted effect of over 45% in size
Summary of the method: as §1

[8] = qHTS assay to identify small molecule antagonists of the estrogen receptor alpha (ER-alpha) signaling pathway using the BG1 cell line in the presence of 0.1 nM 17-beta-estradiol - cell viability counter screen (AID 1259241); also: nearly all actives have a fitted effect of over 40% in size
Summary of the method: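 Viability in VM7Luc4E2 cells after 22 hr compound exposure under 0.1 nM 17beta-estradiol stimulation, by CellTiter-Fluor.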

[9] = qHTS assay to identify small molecule antagonists of the androgen receptor (AR) signaling pathway using the MDA cell line in the presence of 0.5 nM R1881 - cell viability counter screen (AID 1259242); also: nearly all actives have a fitted effect of over 45% in size
Summary of the method: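 MDA-kb2 cells (MMTV-luciferase, AR/GR responsive) were treated with compounds plus 0.5 nM R1881 (final) for 16 hr at 37C, 0% CO2. Viability was then read in the same wells as live-cell protease fluorescence (CellTiter-Fluor, 30 min).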

[10] = biological target: Estrogen receptor (Homo sapiens) (UniProt P03372); experiment: qHTS assay to identify small molecule antagonists of the estrogen receptor alpha (ER-alpha) signaling pathway using the BG1 cell line in the presence of 0.1 nM 17-beta-estradiol (AID 1259244); also: nearly all actives have a fitted effect of over 50% in size
Summary of the method: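 VM7Luc4E2 cells (endogenous full-length ER-alpha, 4×ERE-luciferase), kept 5 days in phenol red-free, charcoal-stripped FBS medium; 4,000 cells/well. Compounds added with 0.1 nM (final) 17beta-estradiol, 22 hr at 37C; luminescence read with ONE-Glo after 30 min.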

[11] = qHTS assay to identify small molecule HDAC inhibitors (AID 1259364); also: top concentration of the series differs between compounds; nearly all actives have a fitted effect of over 45% in size
Summary of the method: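 Wild-type HCT-116 cells, plated overnight at 37 C, exposed to compounds 2 hr at 37 C; luminogenic HDAC-Glo substrate then added 30 min at room temperature. Luminescence reports relative endogenous class I/II HDAC activity.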

[12] = qHTS assay to identify small molecule HDAC inhibitors - cell viability counter screen (AID 1259365)
Summary of the method: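 Cytotoxicity was gauged in wild-type HCT-116 cells after a brief 2hr treatment with DMSO-dissolved compounds at 37C and 5% CO2, using CellTiter-Glo luminescence developed for 30min at room temperature.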

[13] = qHTS assay to identify small molecule agonists of the sonic hedgehog signaling (Shh) pathway (AID 1259368; calls by dose curve;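 also: NIH/3T3-derived 3T3Gli1-Luc cells carrying a stable Gli1-driven firefly luciferase reporter; series mostly up to about 92 µM; nearly all actives have a fitted effect of over 15% in size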)
Summary of the method: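 NIH/3T3-derived 3T3Gli1-Luc cells with stably integrated Gli1-driven firefly luciferase, 2,000 cells/well, compounds added after 4 hr. Incubated 24 hr at 37C, 5% CO2; luminescence read after 30 min with luciferase reagent at room temperature.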

[14] = A CellTox Green Cytotoxicity Assay to monitor cytotoxicity in HepG2 cells - 0 hour (AID 1224882); also: nearly all actives have a fitted effect of over 35% in size
Summary of the method: as §1

[15] = qHTS assay to identify small molecule phospholipidosis (PLD) inducers (AID 1259344; active = well fitted curve in the direction sought with a large enough effect; an effect the other way counts as inactive or inconclusive)
Summary of the method: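 HepG2 cells on collagen I, attached 4 h at 37 C, were co-treated with compound and LipidTOX Red dye for 24 h at 37 C, then fixed with paraformaldehyde plus Hoechst 33342 and imaged by high-content microscopy for phospholipid accumulation.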

[16] = qHTS assay to identify small molecule agonists of the sonic hedgehog signaling (Shh) pathway - cell viability counter screen (AID 1259366); also: nearly all actives have a fitted effect of over 50% in size; also: potency is read from the fitted curve at half-maximal effect
Summary of the method: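 Stable Gli1-Luc NIH/3T3 clone, 2,000 cells/well. Compound exposure 24hr at 37C. Read-out: CellTiter-Fluor fluorescence.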

[17] = qHTS assay to identify small molecule antagonists of the sonic hedgehog signaling (Shh) pathway - cell viability counter screen (AID 1259367); also: nearly all actives have a fitted effect of over 55% in size; also: potency is read from the fitted curve at half-maximal effect
Summary of the method: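 NIH/3T3-derived Gli1-Luc reporter cells (2,000 per well) rested 4 hr at 37 C, then received DMSO compounds plus conditioned medium. After 23 hr of treatment, CellTiter-Fluor was added for 1 hr at 37C and fluorescence read.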

[18] = qHTS RealTime-Glo MT Cell Viability Assay in HepG2 cells - 0 hour (AID 1224889); also: nearly all actives have a fitted effect of over 50% in size; also: potency is read from the fitted curve at half-maximal effect
Summary of the method: as §3

[19] = biological target: Androgen receptor (Homo sapiens) (UniProt P10275); experiment: qHTS assay to identify small molecule antagonists of the androgen receptor (AR) signaling pathway using the MDA cell line in the presence of 0.5 nM R1881 (AID 1259243); also: nearly all actives have a fitted effect of over 50% in size
Summary of the method: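 MDA-kb2 cells (MMTV-luciferase, responsive to AR and GR) at 3,000/well, rested 5 h at 37C, 0% CO2, then given compounds plus 0.5 nM R1881 (final) for 16 hr. Luciferase read with ONE-Glo after 30 min at room temperature.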

Sequence of Estrogen receptor (Homo sapiens) (P03372 whole entry, looked up): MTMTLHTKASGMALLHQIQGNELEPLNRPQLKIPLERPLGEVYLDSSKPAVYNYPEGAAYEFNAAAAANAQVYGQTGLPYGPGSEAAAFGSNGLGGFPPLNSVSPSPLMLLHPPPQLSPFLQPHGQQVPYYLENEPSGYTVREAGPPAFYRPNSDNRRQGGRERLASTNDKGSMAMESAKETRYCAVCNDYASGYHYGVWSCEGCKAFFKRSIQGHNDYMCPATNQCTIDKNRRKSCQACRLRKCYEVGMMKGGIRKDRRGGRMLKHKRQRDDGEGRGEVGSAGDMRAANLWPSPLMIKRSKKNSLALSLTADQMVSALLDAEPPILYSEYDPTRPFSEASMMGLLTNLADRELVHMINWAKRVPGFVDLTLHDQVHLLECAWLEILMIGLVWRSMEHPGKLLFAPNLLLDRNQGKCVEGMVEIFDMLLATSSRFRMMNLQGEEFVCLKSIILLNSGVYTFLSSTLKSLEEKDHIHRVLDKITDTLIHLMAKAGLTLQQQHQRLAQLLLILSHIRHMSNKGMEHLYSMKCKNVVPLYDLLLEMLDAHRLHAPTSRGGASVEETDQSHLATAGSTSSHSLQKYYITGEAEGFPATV
Sequence of Androgen receptor (Homo sapiens) (P10275 whole entry, looked up): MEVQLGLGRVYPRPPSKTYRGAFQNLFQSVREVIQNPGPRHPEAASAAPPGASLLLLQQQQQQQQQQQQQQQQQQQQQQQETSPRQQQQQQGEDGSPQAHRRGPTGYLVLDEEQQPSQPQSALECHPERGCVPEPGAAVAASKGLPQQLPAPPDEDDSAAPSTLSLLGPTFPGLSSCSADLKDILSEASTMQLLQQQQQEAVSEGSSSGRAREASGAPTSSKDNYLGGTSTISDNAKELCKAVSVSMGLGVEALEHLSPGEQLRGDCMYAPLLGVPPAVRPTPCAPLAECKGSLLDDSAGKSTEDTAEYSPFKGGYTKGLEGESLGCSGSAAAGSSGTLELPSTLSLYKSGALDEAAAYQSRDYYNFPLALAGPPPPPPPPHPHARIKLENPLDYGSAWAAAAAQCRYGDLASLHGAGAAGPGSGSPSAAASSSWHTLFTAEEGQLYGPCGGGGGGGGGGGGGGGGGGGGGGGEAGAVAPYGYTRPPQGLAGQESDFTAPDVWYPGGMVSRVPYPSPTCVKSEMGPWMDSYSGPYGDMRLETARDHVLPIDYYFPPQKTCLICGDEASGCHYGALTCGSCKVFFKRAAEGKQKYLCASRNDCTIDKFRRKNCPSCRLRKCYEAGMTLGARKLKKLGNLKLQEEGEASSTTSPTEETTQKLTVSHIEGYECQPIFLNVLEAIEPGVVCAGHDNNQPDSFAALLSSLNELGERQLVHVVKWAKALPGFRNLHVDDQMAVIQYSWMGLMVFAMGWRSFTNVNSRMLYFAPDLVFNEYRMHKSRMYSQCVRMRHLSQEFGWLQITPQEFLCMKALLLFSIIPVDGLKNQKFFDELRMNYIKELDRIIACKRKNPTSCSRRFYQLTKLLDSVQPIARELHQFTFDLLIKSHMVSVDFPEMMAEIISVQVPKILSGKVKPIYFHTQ

SMILES | Potency [1] | Potency [2] | Potency [3] | Potency [4] | Potency [5] | Potency [6] | Potency [7] | outcome [8] | Potency [9] | outcome [10] | Potency [11] | outcome [12] | outcome [13] | Potency [14] | Potency [15] | Potency [16] | Potency [17] | Potency [18] | Potency [19]
OC(CCN1CCCCC1)(c1ccccc1)C1CC2C=CC1C2 (centres undefined) | inactive | inactive | inactive | inactive | inactive | inactive | inactive | inactive | inactive | inactive | inactive | inactive | inactive | – | – | – | – | – | –
CC(C)(C)c1ccc(O)c(O)c1 | inactive | inactive | – | 22.6 µM (active) and 13.8 µM (active) | 40.2 µM (active) and 45.3 µM (active) | inactive | inactive | inactive | inactive | – | inactive | inactive | – | inactive | inactive | 27.3 µM (active) | 50.2 µM (active) and 24.3 µM (active) | – | –
CN1C(=O)N(C)C(O)C1O (centres undefined) | inactive | inactive | – | inactive | inactive | inactive | inactive | inactive | inactive | inactive | – | inactive | inactive | – | – | inactive | inactive | – | –
C=C(C)C(=O)OCCCCCCCC(C)C | inactive | inactive | – | inactive | inactive | inactive | inactive | inactive | inactive | inactive | inactive | inactive | inactive | inactive | – | – | – | inactive | inactive
C[C@H]1C[C@@H](O)CC(C)(C)C1 | inactive | – | inactive | inactive | inactive | – | inactive | inactive | inactive | – | inactive | inactive | inactive | inactive | – | – | inactive | – | –
OCCOc1ccc(OCCO)cc1 | inactive | inactive | inactive | inactive | inactive | inactive | inactive | inactive | inactive | inactive | inactive | inactive | inactive | inactive | – | inactive | inactive | – | –
C=COCC1CCC(CO)CC1 (centres undefined) | inactive | inactive | inactive | – | inactive | – | inactive | inactive | inactive | inactive | inactive | inactive | inactive | inactive | – | inactive | inactive | inactive | –
CCCN1CCCC[C@H]1C(=O)Nc1c(C)cccc1C | inactive | inactive | inactive | inactive | inactive | – | inactive | inactive | inactive | – | – | inactive | inactive | inactive | inactive | inactive | inactive | inactive | –
CCN(CC)CCNC(=O)c1cc(S(C)(=O)=O)ccc1OC | inactive | – | inactive | inactive | inactive | – | inactive | inactive | inactive | inactive | inactive | inactive | inactive | inactive | inactive | inactive | inactive | inactive | –
CCCC(=O)O[C@]1(C(=O)CO)CC[C@H]2[C@@H]3CCC4=CC(=O)CC[C@]4(C)[C@H]3[C@@H](O)C[C@@]21C | inactive | inactive | – | – | inactive | inactive | – | inactive | inactive | – | inactive | inactive | – | inactive | inactive | – | inactive | 2.13 µM (active) | –
Oc1ccc(C2CNCCc3c2cc(O)c(O)c3Cl)cc1 (centres undefined) | inactive | inactive | inactive | inactive | inactive | – | inactive | inactive | inactive | – | inactive | inactive | inactive | inactive | inactive | – | inactive | inactive | –
Cc1ccc(C#N)cc1 | inactive | inactive | inactive | inactive | inactive | inactive | inactive | inactive | inactive | inactive | inactive | inactive | inactive | – | – | inactive | inactive | inactive | –
CC1=CC(C)C(C=O)CC1 (centres undefined) | inactive | inactive | inactive | inactive | inactive | – | inactive | inactive | inactive | inactive | inactive | inactive | inactive | inactive | – | inactive | inactive | inactive | –
CCc1cccc2c(CCO)c[nH]c12 | inactive | inactive | – | inactive | inactive | – | – | inactive | inactive | – | inactive | inactive | – | – | – | inactive | inactive | inactive | –
